Compound activity (PubChem)
This is a sample that favours compounds with a hit; in the whole collection about 8.1% have one here.
KB-V1 cytotox – kills drug-selected multidrug resistant KB-V1 cells. Potency, µM (titrated, usually from 46.1 µM), actives largely listed as cytotoxic. hit rate 3.4% among 400,000. KB-V1 MDR cells viability, CellTiter-Glo, 72 h; note: % is set by controls: 0 for no effect and ±100 for the full control effect; nearly all actives have a fitted effect of over 60% in size
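Luminescent ATP read-out (CellTiter-Glo, 10 min) measures survival of drug-selected KB-V1 MDR cells after 72 h, 37 degrees C compound exposure. Medium: phenol-red-free DMEM, 10% FBS. Values from fitted concentration-response curves.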
MCF10A rereplic – induces DNA re-replication in MCF 10a normal breast cells. Potency, µM (top dose mostly 46.1 µM), for inactives: at the top dose activity, positive = re-replication, most hits filed as activators. hit rate 2.9% among 350,000. MCF 10A DNA re-replication, Hoechst nuclear intensity, 48 h; note: % of control where 0% means no effect; nearly all actives have a fitted effect of over 50% in size
ELG1 repair inh – ELG1-dependent DNA repair inhibition. AID 504467. HEK293T ELG1-luciferase reporter, luminescence, 16 h; DNA damage induced by 5-fluorouridine. hit rate 2.3% among 330,000. Potency, µM (doses to about 46.1 µM), inactives show top-dose activity change, negative = inhibition, hits mostly inhibitors; note: % is set by controls: 0 for no effect and ±100 for the full control effect; nearly all actives have a fitted effect of over 55% in size
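HEK293T cells expressing luciferase-tagged ELG1 (2,000/well) received 5-Fluorouridine plus compound or DMSO for 16 hr at 37 °C. Luciferase was read by ONE-Glo luminescence after 30 min at room temperature.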
KB-3-1 tox – KB-3-1 parental cell cytotoxicity | KB-3-1 viability, CellTiter-Glo ATP luminescence, 72 h | Potency, µM (top dose mostly 46.1 µM), most hits filed as cytotoxic | hit rate 1.4% among 400,000; note: % is set by controls: 0 for no effect and ±100 for the full control effect; nearly all actives have a fitted effect of over 60% in size
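72 h, 37 °C compound treatment of KB-3-1 parental cells; CellTiter-Glo added, 10 min, luminescence read. Data corrected against DMSO-only plates and normalized before curve fitting.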
SW480 rerep – DNA re-replication induction in SW480 cells. SW480 DNA re-replication, Hoechst DNA content imaging, 48 h. hit rate 1.8% among 340,000. AID 624297. Potency, µM (top dose mostly 46.1 µM), for inactives: at the top dose re-replication activation, usual class: activators; note: % of control where 0% means no effect; nearly all actives have a fitted effect of over 55% in size
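Cells (250 per well) received 23 nL compound or DMSO by pin tool and were kept 48 hr at 37 C, 5% CO2. Nuclei were then stained with Hoechst for 40 min and scanned for DNA content.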
Active calls of the source: *; i = inactive; ? = inconclusive; . = no result shown; [ ] = remark or other dose. Calls come from the whole dose curve; as a rule, active = well fitted curve in the direction sought with a large enough effect; inconclusive = small, poorly fitted or top-dose-only effect, or another doubt; inactive = no such curve, though single readings can be large; an effect the other way counts as inactive or inconclusive. Potency is the fitted concentration of half-maximal effect.

SMILES	KB-V1 cytotox	MCF10A rereplic	ELG1 repair inh	KB-3-1 tox	SW480 rerep
COc1cc(CNC(=O)c2cc(-c3cc(OC)ccc3Cl)n[nH]2)cc(OC)c1	i	.	.	i	.
CC(C)CCNC(=O)CCCOc1cc(=O)n(C)c2ccccc12	13µM*	?	?	i	-6%
O=C1c2ccccc2C(=O)N1CCCc1c[nH]c2ccccc12	21µM*	?	?	i	26%
Cc1cc2c(cc(C(=O)OCC(=O)NCc3cccs3)n2C(C)C)o1	?	2.9µM*	-27%	9.2µM*	8.2µM*
CCn1nc(C)c(CNC(=O)C2CCC(=O)N(CCc3ccc(OC)cc3)C2)c1C (stereo unspecified)	i	5%	4%	i	7%
Cn1c(=O)n(C)c2cc(N3CCOCC3)c(NS(=O)(=O)c3ccc(Cl)cc3)cc21	?	.	.	i	.
Cc1cccc(NC(=O)C(Cc2ccccc2)NS(=O)(=O)c2ccc3c(c2)c(=O)n(C)c(=O)n3C)c1 (stereo unspecified)	i	.	.	i	.
COc1cccc(CNC23CC4CC(CC(C4)C2)C3)c1OCc1ccccc1	21µM*	29%	?	?	?
Cc1cc(NC(=O)c2c(F)cccc2F)n(-c2nc3ccccc3[nH]2)n1	i	12µM*	?	?	8.2µM*
Cc1ccc2nsnc2c1NC(=O)c1ccc([N+](=O)[O-])o1	?	21µM*	?	4.1µM*	2%
Cc1ccc(NC(=O)c2cc(N3CCOCC3)nc3ccccc23)cc1	i	-4%	15µM*	i	2%
O=C(/C=C/c1cccc(O)c1)c1cccnc1	?	21µM*	11%	i	?
CC(=NNC(=S)N1CCCCC1)c1cccc(C)n1	?	?	.	0.23µM*	?
Nc1nc(/C(=C/CC(=O)O)C(=O)NC2C(=O)N3C(C(=O)O)=CCSC23)cs1 (stereo unspecified)	.	-1%	.	.	-3%
COc1cccc(NC(=O)C2CCN(Cc3cnn(-c4ccccc4)c3-n3cccc3)CC2)c1	?	?	18µM*	?	?
Cc1nn(Cc2c(F)c(F)c(F)c(F)c2F)c(C)c1NC(=O)c1cccc(COc2ccccc2Cl)c1	2.6µM*	-4%	?	i	-2%
C[C@@H]1CN([C@@H](C)CO)C(=O)c2cc(Br)cnc2O[C@H]1CN(C)C(=O)NC1CCCC1	i	.	.	i	.
CC1=Nc2ccccc2N=C(NC(=O)CSc2nnnn2-c2ccccc2)C1c1ccccc1 (stereo unspecified)	13µM*	8%	.	i	0%
C/C(=N\NC(=S)NCc1ccccc1)c1ccc(C(C)(C)C)cc1	18µM*	?	?	i	4%
O=[N+]([O-])c1cc(S(=O)(=O)O)cc([N+](=O)[O-])c1NN(c1ccccc1)c1ccccc1	i	0%	-5%	i	-7%
CCOc1ccc(N/C=C/C(=O)c2ccccc2)c([N+](=O)[O-])c1	?	7%	?	16µM*	0%
Cc1cc(SCC(=O)N(C)CC(=O)Nc2ccc(F)cc2)nc2ccccc12	5.2µM*	-54%	?	i	-75%
COc1ccc(C=C2C=C(C(C)(C)C)C(=O)C(C(C)(C)C)=C2)cc1OC	?	21µM*	?	?	?
COc1cccc(CN(C)C(=O)CSC(C)C(=O)Nc2cc(C)on2)c1OC (stereo unspecified)	i	-1%	-3%	i	0%
Cc1cc(CN2CCN(CC(=O)Nc3cc(C(F)(F)F)ccc3-n3cncn3)CC2)no1	23µM*	-3%	-24%	i	-10%
SMILES	KB-V1 cytotox	MCF10A rereplic	ELG1 repair inh	KB-3-1 tox	SW480 rerep
COc1ccc(OC)c(CNC(=O)Cn2ncc3c([nH]c4ccc(C)cc43)c2=O)c1	i	.	.	i	.
COC(=O)C1=CN(CCCN2CCCC2=O)C=C(C(=O)OC)C1c1ccccc1C(F)(F)F	i	13µM*	?	i	18µM*
COc1ccc(OC)c(CNc2ccc([N+](=O)[O-])cc2C)c1	?	-9%	-30%	i	4%
O=C(COc1ccccc1C(=O)Nc1ccccc1)Nc1ccccc1-c1ccccc1	i	.	.	?	.
Cc1cccc2cc(CN(Cc3ccccc3)C(=O)c3cccc(F)c3)c(Cl)nc12	18µM*	?	-3%	i	3.7µM*
COc1ccc(-n2c(-c3ccc(Br)cc3)nc(=S)c3c2CCCC3)cc1	?	-9%	-30%	?	-2%
CCN(CC)CCN(C(=O)c1ccco1)c1nc2cc(C)cc(C)c2s1	i	.	.	?	.
O=C(Nc1cccc([N+](=O)[O-])c1)c1ccncc1	i	-1%	-10%	i	-3%
O=S(=O)(c1cccc(S(=O)(=O)N2CCCC2)c1)N1CCCCC1	?	1%	16%	i	-3%
CCOc1ccc2nc(SCC(=O)NNC(=O)c3ccco3)c(C)cc2c1	i	9%	?	?	-9%
Cc1ccc(Sc2ccc(N3CCC(C(=O)Nc4ccc(Cl)cc4)CC3)nn2)cc1	i	.	.	i	.
CCCCN=c1scc(-c2ccc3c(c2)NC(=O)CO3)n1N=C1CCCC1	?	?	23µM*	?	-8%
O=C(COc1ccc(Cl)cc1)OCCNC12CC3CC(CC(C3)C1)C2	.	5%	.	.	4%
O=C1C(=O)N(C2CCN(C(=O)c3ccccc3F)CC2)CCN1Cc1ccc(F)cc1	?	.	.	i	.
CC(C)OC(=O)/C(=C/c1ccc(Br)cc1)NC(=O)c1ccco1	16µM*	3%	0%	i	-61%
COc1ccccc1N(C)S(=O)(=O)c1ccc(Cl)c(C(=O)OCc2c(C)noc2C)c1	i	16µM*	-29%	i	?
Cc1ccc(S(=O)(=O)N2CCN(C(=O)[C@H](Cc3ccccc3)NC(=O)c3ccco3)CC2)cc1C	12µM*	2%	-21%	i	0%
CCCCOc1cccc(-c2cc(C(=O)NNC(=S)NCC)c3ccccc3n2)c1	21µM*	-3%	?	i	5%
CC(C)NC(=O)C1(C)CCCCN1Cc1ccc(OCc2ccccc2)cc1 (stereo unspecified)	?	.	.	16µM*	.
C=CCn1c(SCC(=O)NCc2ccco2)nnc1-c1ccc2ccccc2n1	7.3µM*	7%	?	i	-2%
COc1ccccc1NC(=O)CSc1nnc(-c2ccoc2C)o1	?	-6%	?	12µM*	-13%
CCOc1ccc(Br)cc1CNCCSc1nnnn1-c1ccccc1	i	.	.	i	.
O=S(=O)(c1ccc(Cl)cc1)c1nc(-c2ccccc2)oc1N1CCN(c2ccccc2)CC1	i	.	.	i	.
CCCCNC(=O)C[C@@H]1C[C@@]2(C(=O)OCC)CCC=C2N(CCC2=CCCCC2)C1=O	i	.	.	i	.
CC(=O)C1=C(C)N(Cc2ccccc2)C(=O)N[C@H]1CCc1ccccc1	i	?	-19%	i	-1%
CC(C)[C@H](NC(=O)C1CC(=O)N(c2ccc(F)cc2)C1)C(=O)N1CCCCC1 (stereo partly specified)	i	1%	29%	i	-4%
O=C1c2ccccc2C(=O)N1CCc1c[nH]c2ccccc12	?	24%	?	i	-81%
O=C(NC(=S)Nc1ccc(N2CCOCC2)cc1)c1cccs1	i	7%	?	i	0%
O=C(CCNS(=O)(=O)c1ccc(Br)cc1)NC1CCC(O)CC1 (stereo unspecified)	i	0%	0%	i	-15%
